Source: PubChem BioAssay
Rows were chosen to be rich in hits. Some 1.8% of all compounds tested hit in one or more screens of this group.
LAP4-GFP MLPCN: modulators of TOR pathway LAP4-GFP in S. cerevisiae | S. cerevisiae LAP4-GFP multiplex, flow cytometry GFP, 3 h; median GFP as percent of DMSO wells | GFP response vs DMSO, % at 10 µM | 0.34% of 320,000 active | AID 2023;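 active = GFP response vs DMSO above a set limit, about the screen mean plus 3 SD, cut at about 150% in these data; inconclusive = under 70 cell events counted for the yeast strain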
CIT2 TOR yeast: alters CIT2-GFP fluorescence in TOR pathway yeast screen | AID 2029 | S. cerevisiae CIT2-GFP strain, flow cytometry, 3 h; 100 means same as DMSO wells | 0.065% of 320,000 active | GFP response vs DMSO, % at 10 µM;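 active = GFP response relative to DMSO above a set limit, near the screen mean plus 3 SD, cut at about 150% in these data; inconclusive = Fewer than 70 cells measured for a yeast strain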;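 note: ratio of well median GFP fluorescence to mean of DMSO wells on the plate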
RPL19A TOR yeast: yeast TOR pathway RPL19A-GFP modulation | S. cerevisiae RPL19A-GFP strain, flow cytometry, 3 h; active compounds read low | 0.3% of 330,000 active | percent response vs DMSO, % at 10 µM;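 active = percent response vs DMSO below 50%; inconclusive = fewer than 70 events counted for the yeast strain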;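 note: median channel GFP fluorescence of the barcoded RPL19A-GFP strain; ratio of sample median GFP to plate DMSO average so 100% = DMSO; lower means less RPL19A-GFP as with rapamycin TOR inhibition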
MEP2-GFP yeast: alters MEP2-GFP fluorescence in TOR pathway yeast screen; S. cerevisiae MEP2-GFP strain, flow cytometry GFP, 3 h; 100% = DMSO control level; GFP response vs DMSO, % at 10 µM; 0.51% of 330,000 active; AID 2016;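 active = GFP response versus DMSO above a set limit, roughly screen mean plus 3 SD, cut at about 180% in these data; inconclusive = fewer than 70 cells counted for a yeast strain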;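 note: median GFP fluorescence of the barcode-gated MEP2-GFP cells per well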
Myeloid diff MLP: compounds promoting myeloid differentiation | calls only at 10 µM | ER-HoxA9 myeloid progenitors, lysozyme-GFP differentiation, flow cytometry | 1% of 360,000 active;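 active = normalized GFP-positive differentiation at or above the plate's own cutoff, the solvent-only control mean plus 3 SD; inconclusive = no clear call, values can overlap the other calls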;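 note: cells exposed to compound for four days before flow analysis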
AGP1-GFP MLPCN: alters AGP1-GFP fluorescence in TOR pathway yeast screen. S. cerevisiae AGP1-GFP multiplex flow cytometry, 3 h; GFP as percent of DMSO wells. GFP response vs DMSO, % at 10 µM. 0.02% of 320,000 active. AID 2066;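 active = GFP response relative to DMSO above a set limit, near screen average plus 3 SD, cut at about 150% in these data; inconclusive = fewer than 70 cells counted for the yeast strain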;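 note: median GFP channel fluorescence of the gated AGP1 strain per well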
The depositor's hits bear a star; i = inactive; ? = inconclusive; . = not tested or not shown; + = active, no number; ! = repeats disagree; [ ] = remark or other dose.

SMILES | LAP4-GFP MLPCN | CIT2 TOR yeast | RPL19A TOR yeast | MEP2-GFP yeast | Myeloid diff MLP | AGP1-GFP MLPCN
COc1ccc(F)cc1C1=CC(=O)C[C@H](c2ccc3c(c2)OCO3)C1 | 103 | 96 | 102 | 102 | + | 99
Cc1cc(NC(=O)c2ccc(Br)o2)ccc1NC(=O)c1ccco1 | 70 | ? | 45*[may fluoresce violet] | 238*[may fluoresce violet] | i | ?
CCc1ccccc1NC(=O)CN1CCN(C(=O)CNC(=O)c2ccc(N3CCCC3=O)cc2)CC1 | 92 | 95 | 96 | 97 | i | 96
Cc1cc(F)ccc1-c1cc(C(=O)NCc2cc(C(F)(F)F)cc(C(F)(F)F)c2)[nH]n1 | . | . | . | . | i | .
O=C(NC(=O)N1CCCCC1)c1ccccc1 | 111 | 100 | 97 | 107 | i | 97
O=C(COc1ccc2c3c(c(=O)oc2c1)CCC3)c1ccc2c(c1)OCO2 | 93 | 94 | 98 | 96 | i | 93
Cc1cc(=O)c(C(=O)O)nn1-c1ccccc1C(F)(F)F | 96 | 105 | 107 | 106 | i | 109
CCCN(c1ccccc1F)S(=O)(=O)c1cc(-c2cc(C)no2)ccc1OC | 89 | 96 | 47* | 134 | i | 13
COCCNC(=O)C1CCCN(S(=O)(=O)c2cccc3nsnc23)C1 (configuration not stated) | 96 | 107 | 97 | 102 | ? | 97
Cc1nn(C)cc1NC(=O)Cn1nc(C(F)(F)F)cc1C1CC1 | 94 | 102 | 104 | 100 | i | 100
Cc1ccc(C(=O)N/C(=C\c2cn(C)c3ccccc23)C(=O)NCCCN2CCOCC2)cc1 | 46 | ? | 40*[may fluoresce violet] | 260*[may fluoresce violet] | i | ?
CC1CCC(NC(=O)CCS(=O)(=O)c2ccc3c(c2)CCN3C(=O)C2CC2)CC1 (configuration not stated) | 102 | 101 | 102 | 97 | + | 101
CCN1CCN(C(=O)C2CCN(c3nnc(C)c4c(C)n(-c5ccc(C)cc5)nc34)CC2)CC1 | 143 | 156* | 107 | 140 | i | 97
COc1cc(/C=N/n2cnnc2)ccc1OCc1ccccc1 | 94 | 109 | 104 | 112 | i | 111
COc1ccccc1OCC(=O)Nc1ccc(S(=O)(=O)Nc2onc(C)c2C)cc1 | 78 | ? | 46*[may fluoresce violet] | 311*[may fluoresce violet] | i | ?
CCOC(=O)c1cnc2ccc(OC)cc2c1Nc1ccc2c(c1)OCCO2 | 113 | 101 | 101 | 104 | i | 109
CC1CCCCN1CCNC(=O)c1cc2c(-c3ccccc3F)nn(C)c2s1 (configuration not stated) | 102 | 105 | 99 | 101 | i | 102
O=C1COc2ccc(S(=O)(=O)NCCc3ccccc3)cc2N1 | 95 | 105 | 105 | 105 | + | 100
Cc1cc(-c2nnc(CCC(=O)NCc3ccc(OC(F)(F)F)cc3)o2)no1 | 100 | 100 | 100 | 98 | ? | 106
CN(C(=O)Cc1c(C(=O)O)n(C)c2ccccc12)c1ccc(Cl)cc1 | 101 | 92 | 99 | 99 | i | 95
COC(=O)c1ccc(C)cc1C1CN=NC12Cc1cc(C)ccc1C2=O (configuration not stated) | . | . | . | . | i | .
NC(=O)CCS(=O)(=O)c1ccc(Cl)cc1 | 105 | 111 | 105 | 106 | i | 107
O=C(NC(=S)NNC(=O)c1ccco1)c1ccc(F)cc1 | ? | ? | 8.6*[may fluoresce violet] | ? | i | ?
Cc1ccc(/C=C/C(=O)Nc2cccc(S(=O)(=O)N3CCOCC3)c2)o1 | 96 | 91 | 97 | 111 | + | 98
COc1ccc(CN2CCC(n3nccc3NC(=O)CCOc3ccccc3)CC2)cc1C | 87 | . | 103 | 112 | i | 99
SMILES | LAP4-GFP MLPCN | CIT2 TOR yeast | RPL19A TOR yeast | MEP2-GFP yeast | Myeloid diff MLP | AGP1-GFP MLPCN
COc1ccc([C@H]2CC(=O)C=C(c3cc(OC)ccc3OC)C2)cc1 | 105 | 89 | 92 | 91 | + | 92
CCOC(=O)Cc1csc(NC(=O)c2sc3nc4c(C)cc(C)cc4cc3c2N)n1 | 106 | 111 | 102 | 117 | i | 110
O=C(NCCN1CCOCC1)C(=O)NCC1OCCN1S(=O)(=O)c1ccc(Br)cc1 (configuration not stated) | 105 | 103 | 101 | 104 | . | 100
COc1ccc(-c2cc(C(=O)O)sc2C)cc1 | 100 | 96 | 103 | 104 | i | 89
O=c1c(Cc2c(F)cccc2Cl)c(O)ccn1Cc1ccc2c(c1)OCO2 | 116 | 83 | 92 | 106 | i | 94
CN(CC(=O)Nc1ccccc1Cl)C(=O)c1ccc(N2C(=O)CCC2=O)cc1 | . | . | . | . | i | .
CC(C)(C)NC(=O)NC(=O)CN1CCCc2ccccc21 | 102 | 102 | 99 | 111 | + | 104
O=[N+]([O-])c1ccccc1-c1ccc(C(=S)N2CCCC2)o1 | 97 | 91 | 95 | 94 | + | 96
O=C1C2CCCN2C(c2ccccc2)N1c1ccc(Cl)cc1 (configuration not stated) | 108 | 89 | 97 | 99 | + | 98
CCOC(=O)c1c(O)c2ccccc2n(-c2ccccc2)c1=O | 100 | ? | 58 | 218*[may fluoresce violet] | i | ?
COc1ccc(C2NC(=O)c3sc4nc(C)c(C(C)=O)c(-c5ccc(Cl)cc5)c4c3N2)cc1 (configuration not stated) | 97 | ? | 30*[may fluoresce violet] | 417*[may fluoresce violet] | i | 32
C=CCN1CC(=O)N2Cc3[nH]c4ccccc4c3C[C@H]2C1=O | 105 | 105 | 104 | 111 | + | 102
Cc1ccccc1N1CC(C(=O)Nc2ccc(S(=O)(=O)N3CCCCC3)cc2)CC1=O (configuration not stated) | 80 | ? | 61 | 279*[may fluoresce violet] | i | ?
Cc1ccc(NC(=O)C/C(N)=N/OC(=O)Nc2cccc(C)c2)cc1 | 100 | 106 | 99 | 110 | i | 99
O=C(O)c1ccc(N2C(=O)CC(SC(=Nc3ccccc3)Nc3ccccc3)C2=O)cc1 (configuration not stated) | 93 | 106 | 106 | 105 | i | 99
CCOc1ccccc1N1CCN(C(=O)c2cc(-c3cccnc3)nc3c(Cl)cccc23)CC1 | 101 | 103 | 101 | 115 | + | 98
Cc1nc2ccc(NS(=O)(=O)c3ccc4c(c3)OCCO4)cc2s1 | 106 | 113 | 101 | 107 | + | .
C/C(=N\OCc1ccccc1)c1c(O)cc(C(C)C)n(-c2ccccc2)c1=O | 92 | 87 | 96 | 104 | i | 98
Cc1nnc2sc(-c3ccc(N(C)C)cc3)nn2c1=O | . | . | . | . | i | .
